Results filed as inconclusive are left out. Activity calls are given as the source filed them. How the source made its calls: active means hit-call score of the fitted dose curve at least 0.9, where 1 is the maximum; inconclusive means response in the unintended direction; inactive means score below 0.9.

Read-out in the test: xenobiotic metabolism (CYP2C9), CYP2C9 (gene 1559)
Put plainly: CLD_CYP2C9_6hr: CellzDirect (CLD) Gene Expression Assay for xenobiotic metabolism (CYP2C9) at 6 hours (AID 2283664). The protocol: CLD_6hr is a cell-based, multiplexed-readout assay that uses hepatocyte, a human liver primary cell, with measurements taken at 6 hours after chemical dosing in a 96-well plate.CLD_CYP2C9_6hr is one of 16 assay component(s) measured or calculated from the CLD_6hr assay. It is designed to make measurements of mRNA induction, a form of inducible reporter, as detected with chemiluminescence signals by Quantitative Nuclease Protection Assay (qNPA) technology.Data from the assay component CLD_CYP2C9_6hr was analyzed at the endpoint, CLD_CYP2C9_6hr, in the positive analysis fitting direction relative to DMSO as the negative control and baseline of activity. Using a type of inducible reporter, gain-of-signal activity can be used to understand changes in the reporter gene as they relate to the gene CYP2C9. Furthermore, this assay endpoint can be referred to as a primary readout. To generalize the intended target to other relatable targets, this assay endpoint is annotated to the cyp intended target family, where subfamily is xenobiotic metabolism.
Human hepatocyte cultures were treated daily for two consecutive days with fresh dosing solutions containing appropriate concentrations of the 320 ToxCast chemicals (chemical identities were blinded to CellzDirect and other ToxCast collaborators), vehicle control (0.2% DMSO), and positive control inducers as summarized in Table 1. Due to the large number of treatment groups and chemicals examined, the ToxCast chemicals were divided into two groups (spanning two independent cultures of hepatocytes from separate donor preparations (Hu778: ToxCast plates 1 and 2; Hu776: ToxCast plates 3 and 4). Each preparation of human hepatocyte cultures was treated with respective vehicle control, medium only control, set of six positive controls/reference chemicals for the five hepatic receptor pathways, and a subset of eight of the ToxCast chemicals (indoxacarb, pyrithiobac-sodium, norflurazon, cyhalofop-butyl, methomyl, thiram, acetochlor, and propiconazole). These replicate data, coupled with internal replicates designed within the blinded ToxCast chemical library, provided additional data to evaluate interindividual differences between hepatocyte preparations and their potential impact on chemical profiles.Cell morphology and integrity were evaluated using phase-contrast microscopy as an indicator of hepatocyte cell health (Tyson & Green, 1987). Cultures for each treatment group (i.e., media, vehicle [0.2% DMSO], positive control inducers [multiple concentrations], and the ToxCast chemicals [multiple concentrations]) were observed and cell morphology was assessed relative to vehicle control cultures at each harvest time point (0, 6, 24, or 48 h). […] Images were evaluated at the conclusion of the study to assess changes in cell integrity and account for the effects of chemical exposure on uncharacteristic changes in concentration-dependent gene expression profiles. The results from these determinations of apparent cytotoxicity were annotated (yes/no) alongside the corresponding qNPA data for reference.At the conclusion of each treatment period, hepatocyte cultures (96-well) were washed with 1 volume of HBSS, lysed by addition of 25 ul ArrayPlate lysis buffer (HTG, Tucson, AZ), and 70 ul/well of Denaturation Oil, denatured by incubation at 95C for 10 min, and frozen at approximately -70C until analysis by nuclease protection assay (qNPA) (Roberts et al., 2007). For qNPA analysis, cell lysates were thawed at 50C for approximately 30 min, qNPA probes were added, and samples were incubated at 95C for 10 min to begin the detection process by denaturing the target RNA, dissociating the duplexes and secondary structure hybridization. At the conclusion of the hybridization period, S1 nuclease reagent was added to each sample to digest all nonprotected nucleotides at 50C for 60-90 min. […]
As to `CCCSP(=O)(OCC)SCCC`, the outcome was inactive.
For `Cc1ccn2nc(S(=O)(=O)Nc3c(F)cccc3F)nc2n1`, the compound was classed as inactive.
As to `CSC1=N[C@@](C)(c2ccccc2)C(=O)N1Nc1ccccc1`, the compound was classed as inactive.
The value for `CCOP(=S)(OCC)Oc1ccc2c(C)c(Cl)c(=O)oc2c1` was “inactive”.
Regarding `CON=C(C(=O)OC)c1ccccc1CON=C(C)c1cccc(C(F)(F)F)c1`, the outcome was inactive.
With `CCCCSP(=O)(SCCCC)SCCCC`, the compound was called inactive.
Turning to `CCCCOC(=O)c1ccccc1C(=O)O`, the call was inactive.
`CC(C1CC1)C(O)(Cn1cncn1)c1ccc(Cl)cc1` (stereo not drawn): the outcome was inactive.
Turning to `C=C(C)[C@H]1Cc2c(ccc3c2O[C@@H]2COc4cc(OC)c(OC)cc4[C@@H]2C3=O)O1`, the compound was called inactive.
Take `CCOC(=O)COc1cc(-c2nn(C)c(OC(F)F)c2Cl)c(F)cc1Cl`: the result was inactive.
Turning to `CCc1cccc(CC)c1N(COC)C(=O)CCl`, the compound was classed as inactive.
With `N#CSCSC#N`, the result was inactive.
Turning to `COc1cc(OC)nc(Sc2cccc(Cl)c2C(=O)O)n1`, the compound was classed as inactive.
For `Nc1nc(N)nc(NC2CC2)n1`, the result was inactive.
The value for `CCOP(=S)(OCC)OC(Cl)C(Cl)(Cl)Cl` (stereo not drawn) was “inactive”; that for `COP(=O)(NC(C)=O)SC` (stereo not drawn) was “inactive”.
The value for `COc1cccc(C(=O)NN(C(=O)c2cc(C)cc(C)c2)C(C)(C)C)c1C` was “inactive”.
`CC(=NC#N)N(C)Cc1ccc(Cl)nc1`: the compound was called inactive.
The value for `CNC(=O)ON=C(SC)C(=O)N(C)C` was “inactive”.
In the case of `CN1COCN(Cc2cnc(Cl)s2)C1=N[N+](=O)[O-]`, the call was inactive.
The result for `CC(C)N(C(=O)SCC(Cl)=C(Cl)Cl)C(C)C` reads “inactive”.
For the compound `CC[C@H](C)[C@H]1O[C@]2(C=C[C@@H]1C)C[C@@H]1C[C@@H](C/C=C(\C)[C@@H](O[C@H]3C[C@H](OC)[C@@H](O[C@H]4C[C@H](OC)[C@@H](NC)[C@H](C)O4)[C@H](C)O3)[C@@H](C)/C=C/C=C3\CO[C@@H]4[C@H](O)C(C)=C[C@@H](C(=O)O1)[C@]34O)O2`, the result was inactive.
On to `CCOP(=O)(OCC)Oc1cc(C)nc(C(C)C)n1`, for which the compound was called inactive.
The value for `CCNc1nc(Cl)nc(NC(C)(C)C#N)n1` was “inactive”; that for `CCC(CC)Nc1c([N+](=O)[O-])cc(C)c(C)c1[N+](=O)[O-]` was “inactive”.
For the compound `O=C(O)c1cc(Oc2ccc(C(F)(F)F)cc2Cl)ccc1[N+](=O)[O-]`, the compound was called inactive.
Turning to `CC(C)=CC1C(C(=O)OCN2C(=O)C3=C(CCCC3)C2=O)C1(C)C` (stereo not drawn), the result was inactive.
`COP(=O)(OC)SCn1c(=O)oc2cc(Cl)cnc21`: the compound was classed as inactive.
For `O=[N+]([O-])c1cc(C(F)(F)F)c(Cl)c([N+](=O)[O-])c1Nc1ncc(C(F)(F)F)cc1Cl`, the compound was classed as inactive.
Turning to `CSc1nnc(C(C)(C)C)c(=O)n1N`, the result was inactive.
For the compound `Nc1c(Cl)cc([N+](=O)[O-])cc1Cl`, the call was inactive.
The value for `O=c1ccc(=O)[nH][nH]1` was “inactive”; that for `CSc1nc(NC(C)C)nc(NC(C)C)n1` was “inactive”.

For the origin of these results see PubChem BioAssay (EPA / NIEHS).
